From PubChem BioAssay (NCI)
Several values for one entry are separate records, joined by “and”; a condition that tells them apart may be missing. Equal values may be shown once. The panel holds about 83,000 compounds, 20% with a hit somewhere; the sample as a whole holds those more often.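 Results are percent growth after 48 hours of single-concentration exposure. 100 means growth as in untreated cells, lower positive values show inhibition; negative values down to -100 show cell death.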 Activity calls are given as the source filed them. Rule for the calls: active = growth percent below 10; inactive = the rest.

Key:
Test in all cases: NCI-60 one-dose screen, 48 h (100 = growth as untreated, 0 = no growth, -100 = all killed)
Settings in all cases: 10 µM unless noted
[1] = system: SR leukemia
[2] = system: RPMI-8226 leukemia
[3] = system: OVCAR-5 ovarian
[4] = system: OVCAR-4 ovarian
[5] = system: SK-OV-3 ovarian
[6] = system: IGROV1 ovarian
[7] = system: HS 578T breast
[8] = system: T-47D breast
[9] = system: SW-620 colon
[10] = system: MCF7 breast
[11] = system: HCT-116 colon
[12] = system: HCC-2998 colon
[13] = system: MDA-MB-468 breast
[14] = system: OVCAR-8 ovarian
[15] = system: OVCAR-3 ovarian
[16] = system: NCI/ADR-RES ovarian
[17] = system: BT-549 breast
[18] = system: MDA-MB-435 melanoma
[19] = system: KM12 colon

Measured: growth

COc1cccc(C(N)=Nc2ccc(OCCCCCCCCn3cncn3)cc2)c1
inactive: [1] 10.4% | [2] 14.2% | [3] 29.6% | [4] 55.5% | [5] 41.7% | [6] 27.3% | [7] 37.2% | [8] 52% | [9] 21.2% | [10] 18.3% | [11] 12.5% | [12] 23.4% | [13] 24.8%

CC(=O)Nc1cccc(-n2c(COc3ccc(I)cc3)nc3ccccc32)c1
inactive: [1] 56.2% and 104% | [14] 97.1% and 117% | [3] 103% and 113% | [4] 74.9% and 109% | [5] 96.8% and 111% | [6] 86.1% and 113% | [15] 88.8% and 87.7% | [7] 62.4% and 115% | [16] 76.6% and 111% | [8] 54.6% and 107% | [17] 96.9% and 110% | [18] 97.7% and 108% | [9] 96.6% and 108% | [10] 74.7% and 103% | [11] 80.4% and 104% | [12] 118% and 119% | [19] 94.7% and 98.5% | [13] 78.7% and 111%

CC1=C(C)C(=O)C(N2CCSCC2)=CC1=O
inactive: [1] 111% | [2] 72.9% | [14] 92.7% | [3] 97.2% | [4] 94.4% | [5] 105% | [6] 92.9% | [7] 103% | [16] 93.7% | [8] 105% | [17] 91% | [18] 112% | [9] 97.3% | [10] 99.6% | [11] 93% | [12] 109% | [19] 105% | [13] 60.4%

CC(C)(C)C(=O)c1c2c(c3ccc4c5ccccc5ccc4n13)C(=O)c1ccccc1C2=O
inactive: [1] 85.5% | [14] 96.3% | [3] 116% | [4] 71.2% | [5] 118% | [6] 95.7% | [15] 94.4% | [7] 100% | [16] 95.5% | [8] 95.6% | [17] 101% | [18] 103% | [9] 102% | [10] 75% | [11] 90.7% | [12] 112% | [19] 94.4% | [13] 98.7%

CN1CCN(C(=O)Oc2cc3c(c4ccccc24)[C@H](CCl)CN3C(=O)c2cc3cc(OCCCN4CCC4)ccc3[nH]2)[C@@H]2CSSC[C@H]21
inactive: [4] 12.5%
active: [1] 5.86% | [2] -23.6% | [14] -32.4% | [3] -18.1% | [5] -13.2% | [6] 2.74% | [7] -12.2% | [16] -23.1% | [8] -5.44% | [17] -49.8% | [18] -36.2% | [9] 4.87% | [10] -63.4% | [11] 1.54% | [12] -83.3% | [19] -40.5% | [13] -72.1%

COc1cccc(-c2ccc(/C=N/NC(=O)c3[nH]c4ccc(Br)cc4c3-c3ccccc3)s2)c1
active: [1] 6.57% | [2] -22.9% | [14] 0.0466% | [3] -5.23% | [6] 8.09% | [16] -50.1% | [17] -26.9% | [18] -51.3% | [10] 1.38% | [11] -27.5% | [19] -14.2% | [13] 7.16%
inactive: [4] 31.7% | [5] 22.1% | [7] 17.8% | [8] 52.9% | [9] 20.4%

COc1ccc2[nH]c(O)c(N=Nc3nc(-c4ccccc4)cs3)c2c1
active: [14] 6.68% | [4] -7.14% | [5] -17.4% | [16] 3.46% | [8] 0.04% | [11] 1.24% | [13] -20.7%
inactive: [1] 27% | [2] 58.6% | [3] 53.2% | [6] 36.1% | [7] 41.6% | [17] 50.2% | [18] 39.7% | [9] 37.4% | [10] 11.6% | [12] 58.6% | [19] 46.7%

N#CC1=C(c2cccs2)Nc2c(c(-c3ccccc3)nn2-c2ccccc2)C12C(=O)Nc1ccc(Br)cc12 (stereo not drawn)
active: [1] -1.14% | [2] 2.85% | [14] -14.6% | [3] -60.4% | [4] 0.653% | [5] -0.147% | [6] -7.57% | [7] -7.18% | [8] 1.8% | [17] -68.4% | [18] -40.1% | [9] -24.6% | [10] 7.23% | [11] -52.8% | [12] 6.28% | [19] -12.2% | [13] -31.9%
inactive: [16] 10.5%

O=C(NC(=S)N1CCN(c2ncnc3c2cnn3-c2ccccc2)CC1)c1ccc(F)cc1
active: [1] 8.59%
inactive: [2] 76.3% | [14] 67.8% | [3] 92.8% | [4] 45.8% | [5] 69.1% | [6] 79.4% | [7] 70.5% | [16] 71.8% | [8] 66.6% | [17] 86.2% | [18] 77.2% | [9] 76.6% | [10] 52.4% | [11] 55.1% | [12] 99.1% | [19] 79.7% | [13] 66.7%

Cc1cnc2ccc(Oc3ccccc3-c3ccccc3)nn12
inactive: [1] 89.3% | [2] 106% | [14] 103% | [3] 111% | [4] 112% | [5] 178% | [6] 105% | [7] 120% | [16] 104% | [8] 110% | [17] 107% | [18] 110% | [9] 124% | [10] 93% | [11] 101% | [12] 113% | [19] 107% | [13] 108%

Cc1ccc(N=Nc2c(N)nn3c(-c4cc5cc(Br)ccc5oc4=O)ccnc23)cc1
inactive: [1] 50.2% | [2] 93.5% | [14] 54% | [3] 54.8% | [4] 102% | [5] 98.6% | [6] 45.2% | [7] 69.4% | [16] 29% | [8] 56.4% | [17] 53% | [18] 113% | [9] 107% | [10] 51.1% | [11] 44.5% | [12] 87.1% | [19] 72.4% | [13] 73.5%

C=CC[n+]1cccc2c3ccccc3ccc21
inactive: [1] 46.5% | [14] 41.1% | [3] 70.8% | [4] 42% | [5] 77% | [6] 72.5% | [15] 35.9% | [7] 43.7% | [16] 97.2% | [8] 27% | [18] 61.3% | [9] 45.1% | [10] 25.2% | [11] 48.6% | [12] 55.7% | [19] 20.2%
active: [17] 9.92% | [13] -9.82%

Cn1cc(Nc2ncnc(-c3ccc(N4CCCC4)c(C#N)c3)n2)cn1
inactive: [1] 28.7% | [2] 83.9% | [14] 84.4% | [3] 85.4% | [4] 78.9% | [5] 76.4% | [6] 51.7% | [7] 41.3% | [16] 67.3% | [8] 84.9% | [17] 76.1% | [9] 57.6% | [10] 66.5% | [11] 51.2% | [12] 68.6% | [19] 55.2% | [13] 16.7%
active: [18] 8.16%
